8 molecules from PubChem BioAssay (Tox21) can be followed below.

“And” between values parts separate entries of the source, which are not always exact repeats. Identical values can stand only once. Records with an inconclusive call do not appear. Some compounds were tested as several samples or in several runs, with calls that do not always agree. The source made the active and inactive calls. Unless noted, calls follow the shape of the dose curve; as a rule, active = well fitted curve in the direction sought with a large enough effect in the repeat runs; inconclusive = weak or mixed curves; inactive = no such curve, though single readings can be large; an effect the other way counts as inactive or inconclusive.

In assay [1] the target is Progesterone receptor (Homo sapiens) (UniProt P06401). Put plainly: qHTS assay to identify small molecule agonists of the progesterone receptor (PR) signaling pathway (AID 1346784; calls by dose curve; also: nearly all actives have a fitted effect of over 30% in size). Summed up: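 Agonist qHTS: compounds pinned onto 3,000 PR-UAS-bla HEK 293T cells per well in charcoal-stripped serum medium, 16hr at 37C, then beta-lactamase activity measured by LiveBLAzer FRET fluorescence after 2 hours at room temperature.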
Chain of Progesterone receptor (Homo sapiens) (P06401 whole entry, looked up): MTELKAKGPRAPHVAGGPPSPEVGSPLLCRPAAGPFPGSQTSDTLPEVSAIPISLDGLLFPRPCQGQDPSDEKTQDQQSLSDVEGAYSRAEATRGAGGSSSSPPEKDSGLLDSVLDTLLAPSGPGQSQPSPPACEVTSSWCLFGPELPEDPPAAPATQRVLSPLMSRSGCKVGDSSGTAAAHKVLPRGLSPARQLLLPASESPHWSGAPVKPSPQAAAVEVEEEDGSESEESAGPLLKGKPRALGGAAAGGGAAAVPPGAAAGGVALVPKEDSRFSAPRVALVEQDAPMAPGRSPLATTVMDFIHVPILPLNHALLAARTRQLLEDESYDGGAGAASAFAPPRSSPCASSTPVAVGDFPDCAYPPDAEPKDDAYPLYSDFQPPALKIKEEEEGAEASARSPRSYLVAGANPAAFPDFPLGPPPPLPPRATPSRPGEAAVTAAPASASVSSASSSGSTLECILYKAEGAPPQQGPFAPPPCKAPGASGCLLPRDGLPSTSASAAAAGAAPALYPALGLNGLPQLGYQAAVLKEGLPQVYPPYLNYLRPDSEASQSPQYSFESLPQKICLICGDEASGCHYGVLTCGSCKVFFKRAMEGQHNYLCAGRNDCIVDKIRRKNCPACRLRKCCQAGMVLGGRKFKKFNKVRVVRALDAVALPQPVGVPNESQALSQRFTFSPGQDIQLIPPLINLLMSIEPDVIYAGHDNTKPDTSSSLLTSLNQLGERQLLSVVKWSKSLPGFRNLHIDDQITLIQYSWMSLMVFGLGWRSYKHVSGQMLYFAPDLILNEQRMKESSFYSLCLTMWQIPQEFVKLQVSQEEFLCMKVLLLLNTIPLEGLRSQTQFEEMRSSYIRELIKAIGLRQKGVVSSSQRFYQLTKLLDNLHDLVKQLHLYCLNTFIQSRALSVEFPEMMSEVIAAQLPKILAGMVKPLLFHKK
For orientation: Quantitative high-throughput screening tests each substance at several concentrations.

For assay [2] the target is unchanged. Put plainly: qHTS assay to identify small molecule antagonists of the progesterone receptor (PR) signaling pathway (AID 1346795; active = well fitted inhibition curve with a large enough effect in the signal ratio in the repeat runs, not every such curve was filed as active; the % refers to the signal ratio). The procedure, abridged:
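Antagonist mode with agonist R5020 at 1 nM final and 16 hr incubation at 37C. Reporter was beta-lactamase driven by UAS in HEK293T (PR-UAS-bla), 2% charcoal-stripped serum; signal from LiveBLAzer FRET substrate, 2 hr at room temperature.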

Assay [3] can be described thus: qHTS assay to identify small molecule antagonists of the progesterone receptor (PR) signaling pathway - cell viability counter screen (AID 1346798). Also: series mostly up to about 92 µM; nearly all actives have a fitted effect of over 50% in size. Summed up: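 Cytotoxicity read as CellTiter-Glo luminescence (30 min, room temperature) in the same wells as the beta-lactamase readout. HEK293T PR-UAS-bla cells in charcoal-stripped 2% FBS received compound and R5020, then 16 h at 37C, 5% CO2.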

Assay [4] in a line: qHTS assay to identify small molecule agonists of the progesterone receptor (PR) signaling pathway - cell viability counter screen (AID 1346799; calls by dose curve; also: nearly all actives have a fitted effect of over 45% in size; also: potency is read from the fitted curve at half-maximal effect). The procedure, abridged: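 Cytotoxicity measured by CellTiter-Glo luminescence (30 min, RT) in the same wells as the PR beta-lactamase agonist read. Those HEK293T cells had 16 h compound treatment at 37 C in 2% charcoal-stripped FBS medium.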

Assay [5] can be described thus: qHTS assay to identify small molecule antagonists of the TGF-beta/Smad signaling pathway - cell viability counter screen (AID 1346824). Also: nearly all actives have a fitted effect of over 50% in size. The procedure, abridged:
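Cytotoxicity counter-screen run in the same wells as the beta-lactamase Smad reporter read: CellTiter-Glo luminescence after 30 min at room temperature. HEK 293T SBE-bla cells had 5 hr compound exposure at 37 C with TGF-beta1 (0.25 ng/mL stock).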

Assay [6] in a line: qHTS assay to identify small molecule agonists of the TGF-beta/Smad signaling pathway - cell viability counter screen (AID 1346829). Also: top concentration of the series differs between compounds; nearly all actives have a fitted effect of over 45% in size. Summed up:
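After overnight seating at 37 C and 5% CO2, reporter cells got compounds for 5 hr and FRET substrate for 2 hr; cell viability then came from CellTiter-Glo luminescence.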

Assay [7] can be described thus: qHTS assay to identify small molecule agonists of the TGF-beta/Smad signaling pathway (AID 1346859; active = well fitted activation curve with a large enough effect in the signal ratio in the repeat runs, not every such curve was filed as active; the % refers to the signal ratio; also: series mostly up to about 77 µM). The procedure, abridged: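 Fluorescence (ex 405 nm; em 460 and 530 nm) was read 2 h after LiveBLAzer FRET substrate at RT. The preceding compound treatment of overnight-plated SBE-bla HEK293T cells lasted 5 h at 37 C.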
For assay [8], the target named is Thyrotropin-releasing hormone receptor (Homo sapiens) (UniProt P34981). Put plainly: qHTS assay to identify small molecule antagonists of the thyrotropin-releasing hormone receptor (TRHR) signaling pathway (AID 1346877; active = well fitted inhibition curve with a large enough effect in the repeat runs, not every such curve was filed as active; also: series mostly up to about 51 µM). The procedure, abridged: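 Intracellular calcium fluorescence, read kinetically every second over 3 min, reports TRH-evoked signalling in HEK293 cells carrying TRHR. Test compounds were added 5 min ahead of a 1 nM TRH challenge.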
Chain of Thyrotropin-releasing hormone receptor (Homo sapiens) (P34981 whole entry, looked up): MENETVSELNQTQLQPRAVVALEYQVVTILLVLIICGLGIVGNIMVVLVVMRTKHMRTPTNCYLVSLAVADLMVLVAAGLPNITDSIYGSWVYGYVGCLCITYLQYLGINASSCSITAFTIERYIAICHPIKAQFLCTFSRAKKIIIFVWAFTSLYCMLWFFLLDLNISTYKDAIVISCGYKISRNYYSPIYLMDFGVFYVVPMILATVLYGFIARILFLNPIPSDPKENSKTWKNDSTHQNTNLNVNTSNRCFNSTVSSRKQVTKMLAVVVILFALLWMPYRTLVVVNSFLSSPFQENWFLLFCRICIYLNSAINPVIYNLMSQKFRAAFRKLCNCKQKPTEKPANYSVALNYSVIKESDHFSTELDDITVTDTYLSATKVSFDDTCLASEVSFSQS

Assay [9] shares this target. Put plainly: qHTS assay to identify small molecule agonists of the thyrotropin-releasing hormone receptor (TRHR) signaling pathway (AID 1346891; calls by dose curve; also: series mostly up to about 58 µM). The procedure, abridged:
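Agonist-mode intracellular calcium readout: kinetic fluorescence over 3 min at 1 s intervals after compound addition to TRHR-HEK293 cells (18 h seeded, 2 h dye-loaded at 37 C). Fifteen concentrations, triplicates.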

Assay [10] can be described thus: Human pregnane X receptor (PXR) small molecule agonists, qHTS cell viability counter screen (AID 1346977). Also: nearly all actives have a fitted effect of over 50% in size. Also: potency is read from the fitted curve at half-maximal effect. The procedure, abridged:
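Same-well viability read: CellTiter-Fluor added after 23 hr compound exposure, fluorescence measured 1 hr later. Cells were PXR-Luc HepG2 seeded at 2,000/well in 5% charcoal-stripped FBS medium, rested 5 hr before dosing at 37 C.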

The nature of assay [11]: Caspase-3/7 induction in HepG2 cells by small molecules, qHTS assay (AID 1346978). Also: nearly all actives have a fitted effect of over 15% in size. Summed up:
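Caspase-3/7 induction was measured by Caspase-Glo 3/7 luminescence (30 min, room temperature) after a 17 hr compound exposure of wild-type HepG2 cells seeded at 2,000 per well and pre-incubated 5 hr.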

Assay [12] in a line: Caspase-3/7 induction in CHO-K1 cells by small molecules, qHTS cell viability counter screen (AID 1346979). Also: nearly all actives have a fitted effect of over 35% in size. Also: potency is read from the fitted curve at half-maximal effect. The procedure, abridged:
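Cytotoxicity counter screen: CellTiter-Fluor added to compound-treated wild-type CHO-K1 cells at 16 h (37C, 5% CO2), fluorescence measured 1 h later; same wells as caspase-3/7 measurement.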

The nature of assay [13]: Caspase-3/7 induction in CHO-K1 cells by small molecules, qHTS assay (AID 1346980). Also: nearly all actives have a fitted effect of over 15% in size. Summed up:
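Luminescent Caspase-Glo 3/7 read (30min, room temperature) quantified apoptosis induction. Cells were wild-type CHO-K1, treated with compound for 17hr at 37 C and 5% CO2.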

The nature of assay [14]: Caspase-3/7 induction in HepG2 cells by small molecules, qHTS cell viability counter screen (AID 1346981). Also: series mostly up to about 92 µM; nearly all actives have a fitted effect of over 30% in size. The procedure, abridged: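 HepG2, WT, 2,000 cells/well; 5 hr pre-incubation 37 C/5% CO2; compound pin-transferred from DMSO; 16 hr exposure; CellTiter-Fluor, 1 hr; fluorescence read.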
The target in assay [15] is Nuclear receptor subfamily 1 group I member 2 (Homo sapiens) (UniProt O75469). Description: Human pregnane X receptor (PXR) small molecule agonists, qHTS assay (AID 1346982). Also: nearly all actives have a fitted effect of over 35% in size. Also: potency is read from the fitted curve at half-maximal effect. Summed up: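 Luciferase signal from ONE-Glo (30 min, room temperature) measured activation of hPXR-driven CYP3A4 reporter expression in PXR-Luc HepG2 cells treated with compounds for 24 hr at 37 C.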
Chain of Nuclear receptor subfamily 1 group I member 2 (Homo sapiens) (O75469 whole entry, looked up): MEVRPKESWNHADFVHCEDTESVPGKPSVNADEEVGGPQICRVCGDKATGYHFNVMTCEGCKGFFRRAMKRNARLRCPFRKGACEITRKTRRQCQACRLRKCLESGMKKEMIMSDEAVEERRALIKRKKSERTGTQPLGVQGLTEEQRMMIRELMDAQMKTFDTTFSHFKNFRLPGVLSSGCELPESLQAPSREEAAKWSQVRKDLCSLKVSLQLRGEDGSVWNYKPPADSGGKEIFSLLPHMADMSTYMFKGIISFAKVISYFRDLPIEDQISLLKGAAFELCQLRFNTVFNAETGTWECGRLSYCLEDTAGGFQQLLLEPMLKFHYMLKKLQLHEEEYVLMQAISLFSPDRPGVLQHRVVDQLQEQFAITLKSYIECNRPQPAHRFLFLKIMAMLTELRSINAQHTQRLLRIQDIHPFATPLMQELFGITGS

For assay [16], the target named is Nuclear receptor subfamily 1 group I member 2 (Rattus norvegicus) (UniProt Q9R1A7). Description: Rat pregnane X receptor (rPXR) activation by small molecules, qHTS assay (AID 1346983). Also: nearly all actives have a fitted effect of over 20% in size. As to conditions: rPXR luciferase reporter cells, One-Glo luminescence, 24 h; stronger effect = higher value. The procedure, abridged:
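Luminescent readout (One-Glo luciferase, 30 min room temperature) followed 24 hr compound treatment at 37 C of rPXR cells plated 2,000 per well and preincubated 5hr; qHTS format with compounds delivered in DMSO.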

Assay [17] has as its target Nuclear receptor subfamily 1 group I member 2 (Homo sapiens) (UniProt O75469). Put plainly: CYP3A4 induction through human pregnane X receptor (PXR) by small molecules, qHTS assay (AID 1346984). Also: nearly all actives have a fitted effect of over 40% in size. Summed up:
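Luminescence readout: luciferase signal after One-Glo (30 min, room temperature), following 3 h at 37C with 3uM final Luciferin-IPA P450 substrate. Cells were DPX-2 (HepG2, PXR/CYP3A4-luc co-transfected) dosed for 24 h.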

Assay [18] shares this target. Put plainly: Human pregnane X receptor (PXR) activation by small molecules, qHTS assay (AID 1346985). Also: nearly all actives have a fitted effect of over 40% in size. The procedure, abridged: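 DPX-2 cells (HepG2 co-transfected with a PXR response element and a CYP3A4-promoter luciferase construct) were seeded at 2,000 per well, rested 5 hr at 37C, then exposed to DMSO-dissolved compounds for 24 hr. Activation was read as luciferase luminescence.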

For assay [19], the target named is Cytochrome P450 2D6 (Homo sapiens) (UniProt P10635). Put plainly: Cytochrome P450 Family 2 Subfamily D Member 6 (CYP2D6) small molecule antagonists: luciferase reporter qHTS assay (AID 1671196). Also: series mostly up to about 120 µM; nearly all actives have a fitted effect of over 50% in size. Summed up: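 Read-out is luminescence from luciferin formed by CYP2D6 turnover of a proluciferin substrate, recorded as relative luminescence units. Reactions ran 1 h at room temperature after NADPH regeneration solution was added.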
Chain of Cytochrome P450 2D6 (Homo sapiens) (P10635 whole entry, looked up): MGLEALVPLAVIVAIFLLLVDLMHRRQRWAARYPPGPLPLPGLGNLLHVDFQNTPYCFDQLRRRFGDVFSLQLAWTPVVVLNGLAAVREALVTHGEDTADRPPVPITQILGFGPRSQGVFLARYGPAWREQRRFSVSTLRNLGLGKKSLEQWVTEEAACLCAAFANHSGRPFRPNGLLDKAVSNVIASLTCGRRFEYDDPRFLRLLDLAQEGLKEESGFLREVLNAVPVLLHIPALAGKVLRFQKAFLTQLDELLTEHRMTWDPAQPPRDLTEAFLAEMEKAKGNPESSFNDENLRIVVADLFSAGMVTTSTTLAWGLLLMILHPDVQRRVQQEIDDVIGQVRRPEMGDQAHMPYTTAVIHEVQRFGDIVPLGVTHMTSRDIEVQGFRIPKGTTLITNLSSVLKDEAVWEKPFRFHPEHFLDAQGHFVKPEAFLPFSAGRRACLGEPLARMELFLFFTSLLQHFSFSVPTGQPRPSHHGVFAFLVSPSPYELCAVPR
In general terms: Reporter assays use an easily measured gene product as a stand-in for the process of interest.

The target in assay [20] is Cytochrome P450 2C19 (Homo sapiens) (UniProt P33261). Description: Cytochrome P450 Family 2 Subfamily C Member 19 (CYP2C19) small molecule antagonists: luciferase reporter qHTS assay (AID 1671197). Also: nearly all actives have a fitted effect of over 65% in size. Also: potency is read from the fitted curve at half-maximal effect. Summed up: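 Inhibition of CYP2C19 was scored from loss of luminescence in a P450-Glo proluciferin substrate assay, NADPH-started and run 1 h at 37C, with ketoconazole as positive control.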
Chain of Cytochrome P450 2C19 (Homo sapiens) (P33261 whole entry, looked up): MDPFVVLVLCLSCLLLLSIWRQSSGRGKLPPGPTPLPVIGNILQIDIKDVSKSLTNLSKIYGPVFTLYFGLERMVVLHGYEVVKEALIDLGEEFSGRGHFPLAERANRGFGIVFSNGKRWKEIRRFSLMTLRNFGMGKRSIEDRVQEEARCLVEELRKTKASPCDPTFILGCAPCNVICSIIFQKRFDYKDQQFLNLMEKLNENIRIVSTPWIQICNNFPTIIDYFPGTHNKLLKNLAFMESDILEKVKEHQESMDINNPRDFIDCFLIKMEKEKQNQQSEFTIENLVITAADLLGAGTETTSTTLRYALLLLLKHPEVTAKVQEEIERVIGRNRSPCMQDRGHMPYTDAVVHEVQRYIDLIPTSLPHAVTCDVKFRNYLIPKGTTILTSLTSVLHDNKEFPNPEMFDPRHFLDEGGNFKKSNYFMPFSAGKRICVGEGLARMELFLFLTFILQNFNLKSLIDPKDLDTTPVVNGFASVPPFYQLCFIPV
% is scaled to controls: 0 for no effect and ±100 for the full control effect.

Chain of Nuclear receptor subfamily 1 group I member 2 (Rattus norvegicus) (Q9R1A7 whole entry, looked up): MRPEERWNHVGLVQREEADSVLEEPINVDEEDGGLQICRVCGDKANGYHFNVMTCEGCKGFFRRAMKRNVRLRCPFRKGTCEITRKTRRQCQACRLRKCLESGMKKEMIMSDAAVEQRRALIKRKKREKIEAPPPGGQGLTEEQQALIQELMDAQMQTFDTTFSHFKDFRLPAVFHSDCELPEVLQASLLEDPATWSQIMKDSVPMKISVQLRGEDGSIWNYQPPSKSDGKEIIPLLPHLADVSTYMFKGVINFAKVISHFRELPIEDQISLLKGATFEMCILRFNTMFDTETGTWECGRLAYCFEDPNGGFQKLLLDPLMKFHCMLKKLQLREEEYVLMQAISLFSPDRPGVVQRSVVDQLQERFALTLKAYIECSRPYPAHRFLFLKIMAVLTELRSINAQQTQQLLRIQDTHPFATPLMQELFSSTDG

In the case of `OB(O)O`, the Potency result in assay [1], in [2], in [3], in assay [4], in assay [5] and in assay [6] was “inactive” each time. Further, the Potency result in [7], in assay [8], in [10], in assay [11], in assay [12] and in [13] was “inactive” throughout. In addition, the Potency result in assay [14], in assay [15], in [17], in assay [19] and in assay [20] was “inactive” in each case. For the same molecule, the outcome in [9] and in assay [18] was inactive. Moreover, the max activation in [16] was -0.586% (inactive).
On to `OCCOCCOCCOCCOCCO`, for which the Potency result in assay [1], in assay [2], in assay [3], in [4], in assay [5] and in [6] was “inactive” in each case. Also, the Potency entry in [7], in [8], in assay [10], in assay [11], in assay [13] and in assay [14] was “inactive” each time. Besides, the call in [9] was inactive. In [12], the Potency is 15.7 µM (active) and inactive.
Take `CC(=O)Nc1ccc(CC(=O)O)cc1`: the Potency entry in assay [1], in assay [2], in assay [3], in [4], in assay [5] and in assay [6] was “inactive” throughout. Also, the Potency entry in assay [7], in assay [8], in [10], in [11], in assay [12] and in [13] was “inactive” throughout. The Potency entry in assay [14], in assay [15], in assay [17], in [19] and in [20] was “inactive” each time. Besides, the call in assay [9] and in assay [18] was inactive. The max activation in assay [16] was -3.84% (inactive).
With `CC(=O)C(C)C`, the Potency result in assay [1], in assay [2], in assay [3], in assay [4], in [5] and in assay [6] was “inactive” each time. Moreover, the Potency result in [7], in [8], in assay [10], in [11], in assay [13] and in [14] was “inactive” in each case. For the same molecule, the Potency result in assay [15] and in assay [19] was “inactive” throughout. Also, in assay [9], the call was inactive. Moreover, the Potency in [12] is 63.4 µM (active) and inactive.
For the molecule `Cc1cc(C)c(O)c(C)c1`, the Potency result in [1], in assay [2], in assay [3], in assay [4], in assay [5] and in assay [6] was “inactive” each time. Besides, the Potency entry in assay [7], in assay [8], in assay [10], in [11], in [13] and in assay [14] was “inactive” in each case. The Potency entry in assay [19] is “inactive”. In assay [9], the call was inactive. Besides, the Potency in assay [12] was 48.6 µM (active) and inactive; in assay [15] it was 30.6 µM (active) and inactive; in [20], 71 µM (active).
`CC(C)c1ccc(C(C)C)cc1`: the Potency result in assay [1], in [2], in [3], in [4], in assay [5] and in assay [6] was “inactive” in each case. The Potency result in assay [7], in assay [8], in assay [10], in [11], in assay [12] and in assay [13] was “inactive” in each case. In addition, the Potency result in assay [14], in assay [15] and in assay [19] was “inactive” in each case. In [9], the molecule was called inactive.
`CC(=O)OCCC(C)C`: the Potency entry in [1], in [2], in assay [3], in assay [4], in assay [5] and in assay [6] was “inactive” in each case. Moreover, the Potency entry in assay [7], in assay [8], in assay [10], in [11], in assay [12] and in assay [13] was “inactive” throughout. The Potency result in assay [14], in assay [15] and in assay [19] was “inactive” in each case. Moreover, the outcome in assay [9] was inactive. Moreover, the Potency in assay [20] is 79.7 µM (active).
For `CCCCCC(C)=O`, the Potency entry in assay [1], in assay [2], in assay [3], in assay [5], in [6] and in assay [7] was “inactive” in each case. Moreover, the Potency result in [8], in assay [11], in assay [12], in [13], in assay [14] and in assay [15] was “inactive” in each case. Moreover, the Potency entry in [19] is “inactive”. The Potency entry is “inactive and 61.1 µM (active)” in assay [4]; “inactive and 61.1 µM (active)” in assay [10]. The outcome in assay [9] was inactive.
